What all share (design): scale not given: direction of the effect not stated beside the values
The target of assay [1] is Protein translocase subunit SecA (Escherichia coli (strain K12)) (UniProt P10408). Description: Assay to Identify E. coli SecA ATPase Inhibitors. The conditions noted are these: 30 µM. It is filed as functional.
Assay [2] deals with T1, Ubiquitin-activating enzyme e1, putative (Leishmania donovani (strain BPK282A1)) (UniProt E9BSI1).
T1 sequence (whole entry): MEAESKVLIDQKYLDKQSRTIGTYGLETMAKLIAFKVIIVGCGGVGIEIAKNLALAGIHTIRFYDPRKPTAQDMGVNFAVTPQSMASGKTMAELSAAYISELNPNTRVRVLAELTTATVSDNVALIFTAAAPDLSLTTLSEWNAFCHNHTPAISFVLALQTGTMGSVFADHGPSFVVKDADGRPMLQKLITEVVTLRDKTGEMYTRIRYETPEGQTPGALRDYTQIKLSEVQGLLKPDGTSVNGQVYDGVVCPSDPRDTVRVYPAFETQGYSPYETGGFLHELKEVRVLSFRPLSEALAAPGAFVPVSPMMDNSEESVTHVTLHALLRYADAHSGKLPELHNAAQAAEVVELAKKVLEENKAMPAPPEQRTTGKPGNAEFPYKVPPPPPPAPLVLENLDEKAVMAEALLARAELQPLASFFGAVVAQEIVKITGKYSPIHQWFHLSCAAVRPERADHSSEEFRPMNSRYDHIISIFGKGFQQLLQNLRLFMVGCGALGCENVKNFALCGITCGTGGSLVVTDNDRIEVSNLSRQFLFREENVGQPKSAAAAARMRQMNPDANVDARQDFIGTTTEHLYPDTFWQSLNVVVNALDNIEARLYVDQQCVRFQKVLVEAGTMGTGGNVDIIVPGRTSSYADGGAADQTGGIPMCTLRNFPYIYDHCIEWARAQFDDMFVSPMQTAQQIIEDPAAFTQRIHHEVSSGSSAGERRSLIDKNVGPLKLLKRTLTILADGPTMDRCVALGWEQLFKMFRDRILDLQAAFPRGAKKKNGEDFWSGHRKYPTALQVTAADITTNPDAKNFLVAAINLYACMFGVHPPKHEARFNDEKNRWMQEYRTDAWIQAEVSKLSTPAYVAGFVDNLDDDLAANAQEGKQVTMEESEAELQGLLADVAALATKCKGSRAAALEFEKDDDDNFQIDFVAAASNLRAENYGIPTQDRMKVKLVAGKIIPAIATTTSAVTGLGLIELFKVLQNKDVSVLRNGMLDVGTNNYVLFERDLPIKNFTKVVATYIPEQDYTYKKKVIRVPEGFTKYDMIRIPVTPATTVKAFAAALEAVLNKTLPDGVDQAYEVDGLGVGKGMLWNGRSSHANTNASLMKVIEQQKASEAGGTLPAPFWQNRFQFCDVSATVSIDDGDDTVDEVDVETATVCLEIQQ
The experiment in a line: Leishmania donovani Ubiquitin Activating Enzyme (LdE1). It counts as functional. To be noted: 30 µM.

In assay [3] the target is AMP-activated protein kinase, AMPK (Homo sapiens) (UniProt P54646+O43741+P54619+Q9UGJ0+Q9Y478+Q13131+Q9UGI9). Description: AMP-dependent Kinase enzyme assay. An in vitro enzyme assay that detects ADP turnover that is directly proportional to AMPK activity. This uses naive AMPK that is activated during the assay with MK-8722. It counts as functional. The conditions noted are these: 30 µM.

Assay [4] concerns the target Sialic acid-binding Ig-like lectin 9 (Homo sapiens) (UniProt Q9Y336). Description: Hs-Siglec9 ALPHAscreen SOP 20170721. The conditions noted are these: 10 µM. (Bead proximity is the source of the signal in Alpha formats.)
Another assay deals with Trypanosoma cruzi. The experiment in a line: Trypanosoma cruzi phosphomannomutase and mannose-1-phosphate guanylyltransferase assay. It is filed as functional. The conditions noted are these: 10 µM.
Assay [5] addresses T2, Arginase-2, mitochondrial (Homo sapiens) (UniProt P78540).
T2 sequence (whole entry): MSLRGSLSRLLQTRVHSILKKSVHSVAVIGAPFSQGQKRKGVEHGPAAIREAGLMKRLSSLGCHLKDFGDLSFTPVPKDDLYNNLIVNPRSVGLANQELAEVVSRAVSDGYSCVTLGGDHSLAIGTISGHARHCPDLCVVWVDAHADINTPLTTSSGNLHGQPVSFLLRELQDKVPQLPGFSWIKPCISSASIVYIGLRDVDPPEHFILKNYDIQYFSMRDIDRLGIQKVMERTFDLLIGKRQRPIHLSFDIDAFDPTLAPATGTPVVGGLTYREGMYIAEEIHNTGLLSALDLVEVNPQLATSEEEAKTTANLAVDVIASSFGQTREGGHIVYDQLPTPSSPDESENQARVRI
Description: in vitro enzyme assay to detect the production of urea directly proportional to the activity of Arginase II. Also: in the data most compounds retested in dose-response had high values. It counts as functional. To be noted: 33.3 µM.

The target in assay [6] is T3, Proteasome subunit beta (Trypanosoma cruzi) (UniProt O96673).
T3 sequence (whole entry): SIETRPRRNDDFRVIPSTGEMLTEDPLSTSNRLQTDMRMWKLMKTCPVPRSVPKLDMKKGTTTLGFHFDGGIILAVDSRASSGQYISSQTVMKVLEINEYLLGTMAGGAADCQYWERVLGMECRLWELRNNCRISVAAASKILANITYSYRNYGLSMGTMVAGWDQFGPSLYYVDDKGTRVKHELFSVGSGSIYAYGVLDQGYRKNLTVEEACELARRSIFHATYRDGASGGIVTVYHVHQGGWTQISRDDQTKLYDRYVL
The experiment in a line: Trypanosoma cruzi proteasome chymotrypsin-like activity (TcProtChymo) assay. Also: in the data most compounds retested in dose-response had high values. It is filed as functional. The conditions noted are these: 9.37 µM.

The species entered for another assay is Homo sapiens. Description: To identify inhibition of the IFN signalling (Jak-Stat) pathway via expression of an eGFP reporter gene under the control of an IFN-stimulated response element (ISRE) containing MxA promoter. It counts as functional. The conditions noted are these: 30 µM. Background: Reporter assays use an easily measured gene product as a stand-in for the process of interest.

Assay [7] addresses T4, Tyrosyl-tRNA synthetase, putative (Trypanosoma cruzi (strain CL Brener)) (UniProt Q4DSP6).
T4 sequence (whole entry): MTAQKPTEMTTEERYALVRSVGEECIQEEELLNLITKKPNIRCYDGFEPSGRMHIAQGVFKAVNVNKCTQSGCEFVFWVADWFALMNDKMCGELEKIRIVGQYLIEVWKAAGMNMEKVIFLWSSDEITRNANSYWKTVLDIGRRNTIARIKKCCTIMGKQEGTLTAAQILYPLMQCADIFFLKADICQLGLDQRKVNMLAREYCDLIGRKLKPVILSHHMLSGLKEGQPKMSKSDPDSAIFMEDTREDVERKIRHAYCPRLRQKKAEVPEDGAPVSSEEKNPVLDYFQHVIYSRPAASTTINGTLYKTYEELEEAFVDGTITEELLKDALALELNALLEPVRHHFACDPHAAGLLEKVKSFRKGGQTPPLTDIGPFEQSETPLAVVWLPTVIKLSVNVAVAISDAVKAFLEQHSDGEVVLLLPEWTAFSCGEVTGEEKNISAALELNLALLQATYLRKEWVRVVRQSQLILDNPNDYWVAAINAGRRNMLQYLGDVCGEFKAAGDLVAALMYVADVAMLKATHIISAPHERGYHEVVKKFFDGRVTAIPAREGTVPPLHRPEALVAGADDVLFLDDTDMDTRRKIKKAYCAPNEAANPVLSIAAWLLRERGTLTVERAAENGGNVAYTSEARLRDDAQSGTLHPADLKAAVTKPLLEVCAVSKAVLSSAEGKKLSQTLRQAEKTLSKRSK
Description: Trypanosoma cruzi tyrosyl tRNA synthetase (TcYRS) _High Tyrosine SOP. Also: in the data most compounds retested in dose-response had high values. It is filed as functional. To be noted: 30 µM.

Assay [8] addresses T4, Tyrosyl-tRNA synthetase, putative (Trypanosoma cruzi (strain CL Brener)). The experiment in a line: Trypanosoma cruzi tyrosyl tRNA synthetase (TcYRS) SOP. It counts as functional. The conditions noted are these: 30 µM.
For assay [9], the target named is Chromo domain-containing protein 1 (Saccharomyces cerevisiae (strain ATCC 204508 / S288c) (Baker's yeast)) (UniProt P32657). The experiment in a line: ScCHD-1 Enzyme Inhibition Assay. Also: in the data most compounds retested in dose-response had high values. It counts as functional. To be noted: 30 µM.
Sequence of Chromo domain-containing protein 1 (Saccharomyces cerevisiae (strain ATCC 204508 / S288c) (Baker's yeast)) (P32657 whole entry, the tested form may be a part): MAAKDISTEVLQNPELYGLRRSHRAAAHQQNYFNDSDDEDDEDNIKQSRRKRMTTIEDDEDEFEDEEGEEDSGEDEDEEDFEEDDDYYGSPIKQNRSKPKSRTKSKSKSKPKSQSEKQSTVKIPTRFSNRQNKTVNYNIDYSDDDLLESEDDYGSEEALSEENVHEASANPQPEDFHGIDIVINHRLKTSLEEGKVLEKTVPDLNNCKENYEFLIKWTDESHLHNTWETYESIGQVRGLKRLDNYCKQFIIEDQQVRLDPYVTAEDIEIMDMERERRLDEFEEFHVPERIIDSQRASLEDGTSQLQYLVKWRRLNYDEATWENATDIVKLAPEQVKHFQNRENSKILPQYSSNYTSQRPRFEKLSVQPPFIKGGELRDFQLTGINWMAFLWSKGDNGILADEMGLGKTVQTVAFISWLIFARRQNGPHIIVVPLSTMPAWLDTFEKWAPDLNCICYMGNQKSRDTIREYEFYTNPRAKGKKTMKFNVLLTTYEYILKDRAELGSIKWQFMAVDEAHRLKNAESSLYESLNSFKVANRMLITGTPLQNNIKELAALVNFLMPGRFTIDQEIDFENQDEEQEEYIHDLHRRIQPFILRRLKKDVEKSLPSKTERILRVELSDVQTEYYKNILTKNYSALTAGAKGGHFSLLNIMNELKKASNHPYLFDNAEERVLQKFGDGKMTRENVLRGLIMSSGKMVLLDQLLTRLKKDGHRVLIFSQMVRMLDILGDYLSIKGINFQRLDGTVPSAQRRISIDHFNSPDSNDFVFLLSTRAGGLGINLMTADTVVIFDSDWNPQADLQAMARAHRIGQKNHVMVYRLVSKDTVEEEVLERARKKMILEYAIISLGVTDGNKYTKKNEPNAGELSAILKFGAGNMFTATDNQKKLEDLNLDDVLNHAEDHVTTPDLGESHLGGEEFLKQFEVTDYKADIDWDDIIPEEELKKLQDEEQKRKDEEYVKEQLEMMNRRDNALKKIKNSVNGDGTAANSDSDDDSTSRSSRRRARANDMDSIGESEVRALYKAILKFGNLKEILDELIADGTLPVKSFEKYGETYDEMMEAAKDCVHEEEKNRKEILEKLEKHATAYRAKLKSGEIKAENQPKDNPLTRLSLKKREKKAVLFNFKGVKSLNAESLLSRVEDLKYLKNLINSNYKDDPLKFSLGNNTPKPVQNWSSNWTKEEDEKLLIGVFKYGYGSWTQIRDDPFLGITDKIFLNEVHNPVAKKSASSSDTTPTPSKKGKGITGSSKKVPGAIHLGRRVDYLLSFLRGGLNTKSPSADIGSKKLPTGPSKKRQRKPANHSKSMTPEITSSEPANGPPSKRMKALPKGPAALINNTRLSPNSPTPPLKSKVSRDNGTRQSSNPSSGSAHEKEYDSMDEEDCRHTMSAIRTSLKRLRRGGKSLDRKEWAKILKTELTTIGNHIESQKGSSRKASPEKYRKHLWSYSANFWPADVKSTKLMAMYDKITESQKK

Molecules are shown by their SMILES. For some of these results: Measured potencies and affinities stand elsewhere.

Here are results for eight compounds from ChEMBL document CHEMBL3988442, “University of Dundee, Small-Polar-MMV Screening Library” (2021).

Sequence of Protein translocase subunit SecA (Escherichia coli (strain K12)) (P10408 whole entry): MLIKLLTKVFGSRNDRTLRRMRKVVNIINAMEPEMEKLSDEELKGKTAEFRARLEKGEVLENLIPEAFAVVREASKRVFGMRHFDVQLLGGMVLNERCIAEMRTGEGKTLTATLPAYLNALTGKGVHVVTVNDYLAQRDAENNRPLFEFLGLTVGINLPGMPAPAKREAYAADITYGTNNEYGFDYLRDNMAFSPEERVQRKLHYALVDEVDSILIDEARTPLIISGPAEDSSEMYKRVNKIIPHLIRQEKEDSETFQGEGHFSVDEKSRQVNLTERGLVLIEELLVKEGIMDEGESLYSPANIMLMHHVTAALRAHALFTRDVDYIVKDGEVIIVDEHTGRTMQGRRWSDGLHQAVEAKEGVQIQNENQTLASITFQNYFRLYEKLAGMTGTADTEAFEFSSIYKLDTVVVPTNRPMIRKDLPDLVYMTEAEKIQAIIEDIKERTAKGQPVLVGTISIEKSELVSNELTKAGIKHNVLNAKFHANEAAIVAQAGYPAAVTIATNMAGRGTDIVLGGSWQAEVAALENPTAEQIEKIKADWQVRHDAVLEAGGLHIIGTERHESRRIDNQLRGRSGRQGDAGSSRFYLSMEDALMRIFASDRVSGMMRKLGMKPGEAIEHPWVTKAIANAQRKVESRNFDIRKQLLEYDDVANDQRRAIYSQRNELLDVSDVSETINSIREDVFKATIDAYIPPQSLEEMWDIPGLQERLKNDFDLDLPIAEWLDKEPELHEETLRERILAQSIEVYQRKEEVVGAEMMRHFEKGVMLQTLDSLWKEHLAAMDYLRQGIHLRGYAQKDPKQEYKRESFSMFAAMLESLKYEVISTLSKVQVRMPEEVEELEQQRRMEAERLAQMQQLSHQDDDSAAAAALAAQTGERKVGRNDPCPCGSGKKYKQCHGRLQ
Sequence of Sialic acid-binding Ig-like lectin 9 (Homo sapiens) (Q9Y336 whole entry): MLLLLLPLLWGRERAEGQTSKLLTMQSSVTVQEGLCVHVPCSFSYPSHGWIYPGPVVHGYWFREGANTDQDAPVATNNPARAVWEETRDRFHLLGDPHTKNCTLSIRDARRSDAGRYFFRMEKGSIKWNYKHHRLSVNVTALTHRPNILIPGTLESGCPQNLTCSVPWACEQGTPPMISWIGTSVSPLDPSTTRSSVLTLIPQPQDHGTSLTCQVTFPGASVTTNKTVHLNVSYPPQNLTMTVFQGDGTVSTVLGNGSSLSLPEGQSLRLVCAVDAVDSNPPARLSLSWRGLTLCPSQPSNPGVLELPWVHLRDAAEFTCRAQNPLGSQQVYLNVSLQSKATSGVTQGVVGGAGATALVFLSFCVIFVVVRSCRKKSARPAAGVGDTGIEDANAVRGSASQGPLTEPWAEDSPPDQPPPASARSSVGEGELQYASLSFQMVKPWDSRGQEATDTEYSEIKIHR

Regarding `CC(C)NC(=O)c1nnn(-c2cccc(C(F)(F)F)c2)c1C1CC1`, the Percent Effect in assay [1] is -3.01%; in [2], 15.3%; in assay [3], -3.96%; in assay [4], 15.4%; with Trypanosoma cruzi, 5.73%; in [5] it was 15.4%. Also, the Percent Effect was 22.8% in assay [6]; 11.4% in the assay listed under Homo sapiens; 4.21% in assay [7]; 12.8% in assay [8]; 77.3% in assay [9].

Consider `CCn1c(C)cc(C(=O)N2CCCC(c3nc(C)no3)C2)c1C` (stereo not drawn), for which the Percent Effect is -3.15% in assay [1]; 15.6% in assay [2]; 3.61% in [3]; -3.42% in assay [4]; 2.06% in the assay with Trypanosoma cruzi; 1.47% in assay [5]. Also, the Percent Effect is 17.5% in assay [6]; 14.4% in the assay filed under Homo sapiens; 8.57% in [7]; 9.41% in [8]; -22.5% in assay [9].

Regarding `CNC(=O)CCCNCc1c(C(C)C)nn(C)c1N(C)C`, the Percent Effect in assay [1] was -1.38%; in assay [2], 0%; in assay [3] it was -11.4%; in assay [4] it was -8.3%; in the assay on Trypanosoma cruzi it was -2.15%; in assay [5], 2.52%. For the same compound, the Percent Effect in assay [6] was 0.761%; in the assay listed under Homo sapiens it was -13.6%; in [7], -2.46%; in assay [8] it was -1.24%; in [9] it was 5.41%.

Consider `Cc1ccc(OCCC(=O)NC2CCc3nc(C)cn3C2)cc1` (stereo not drawn), for which the Percent Effect in assay [1] was -3.65%; in [2] it was 5.26%; in [3] it was 5.43%; in assay [4], 5.54%; in the assay with Trypanosoma cruzi it was 0.0974%; in assay [5] it was -4.73%. Further, the Percent Effect in [6] was 14.7%; in the assay listed under Homo sapiens, 15.1%; in [7], 3.19%; in assay [8], 10.4%; in [9] it was -1.61%.

`O=C(c1nc(COc2ccc3c(c2)OCO3)no1)N1CCCC1`: the Percent Effect in [1] was -2.38%; in [2], 1.33%; in assay [3] it was -0.332%; in [4], 4.46%; with Trypanosoma cruzi it was -6.88%; in assay [5] it was -12.5%. Further, the Percent Effect in assay [6] was 9.98%; in the assay filed under Homo sapiens, 3.63%; in assay [7], 3.17%; in [8], 5.13%; in assay [9], -8.92%.

On to `c1ccc(Oc2cc(CNCC3CNc4ccnn4C3)ccn2)cc1` (stereo not drawn), for which the Percent Effect in assay [1] was -2.02%; in [2], 11.4%; in assay [3], -0.557%; in [4] it was -0.022%; in the assay on Trypanosoma cruzi it was 5.85%; in assay [5], 2.37%. In addition, the Percent Effect in [6] is 11.7%; in the assay filed under Homo sapiens, 11.8%; in assay [7], 19.8%; in [8] it was 20.2%; in [9], -13.3%.

For the compound `CS(=O)(=O)N1CCC(O)(Cn2c(C3CC3)nc3ccccc3c2=O)CC1`, the Percent Effect in assay [1] was -6.42%; in assay [2] it was 1.35%; in [3] it was 8%; in [4], 2.72%; with Trypanosoma cruzi, -4.35%; in assay [5], -0.232%. Moreover, the Percent Effect was 5.77% in assay [6]; 11.6% in the assay filed under Homo sapiens; -1.07% in [7]; -3.9% in assay [8]; 7% in [9].

Regarding `COC1CCN(C(=O)CCc2c(C)nc3ccnn3c2C)CC1`, the Percent Effect is -0.424% in [1]; 5.26% in assay [2]; 1.13% in assay [3]; -0.445% in assay [4]; -3.64% in the assay on Trypanosoma cruzi; 5.4% in assay [5]. The Percent Effect in [6] was 1.95%; in the assay listed under Homo sapiens, -10.2%; in assay [7], 4.43%; in [8] it was 6.17%; in assay [9], 5.83%.
